# From PubChem BioAssay AID602318 (Sanford-Burnham Center for Chemical Genomics, 2012)
# Screen size: about 1,900 compounds; about 550 (29%) were called active. No stated cut-off is given here; in the data, active means inhibition above about 40%; inactive means the rest. A selection follows.
# Molecular target: 26S proteasome non-ATPase regulatory subunit 14 (Homo sapiens) (UniProt O00487)
# Assay: Rpn11 (PSMD14) deubiquitinase inhibitors, confirmation, biochemical, fluorescence polarization, single concentration (AID 602318)
# Details: purified human 26S proteasome, Ub4-pepOG fluorescence polarization; at 20 µM; stronger effect = higher value; proteasome pretreated with epoxomicin
# Sequence of 26S proteasome non-ATPase regulatory subunit 14 (Homo sapiens) (O00487 whole entry, looked up): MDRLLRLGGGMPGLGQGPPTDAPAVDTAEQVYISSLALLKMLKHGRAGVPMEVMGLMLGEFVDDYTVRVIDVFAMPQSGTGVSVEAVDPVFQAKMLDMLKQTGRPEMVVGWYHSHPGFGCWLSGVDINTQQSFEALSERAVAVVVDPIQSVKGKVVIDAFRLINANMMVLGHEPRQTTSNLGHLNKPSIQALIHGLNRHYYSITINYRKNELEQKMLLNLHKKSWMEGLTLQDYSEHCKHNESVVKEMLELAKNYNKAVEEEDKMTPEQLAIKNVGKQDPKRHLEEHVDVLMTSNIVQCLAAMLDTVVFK
row,Compound,inhibition
1,O=C(CSc1nc2ccccc2c(=O)[nH]1)Nc1nc(-c2ccc(Br)cc2)cs1,129% (active)
2,O=C(CCS(=O)(=O)c1cccc2nonc12)NCCc1ccccc1Cl,-2.85% (inactive)
3,CN=c1scc(-c2cc(OC)ccc2OC)n1/N=C/c1c(C)[nH]c2ccccc12,44.5% (active)
4,C=CCn1c(SCC(=O)NCc2ccccc2)nnc1-c1cc(Br)ccc1O,-6.6% (inactive)
5,CCOc1ccc(-n2c(O)c(/C=N/c3ccnn3Cc3ccncc3)c3ccccc3c2=O)cc1,98.3% (active)
6,CC(=O)c1sc(N/N=C/c2ccc(C(C)C)cc2)nc1C,-9.02% (inactive)
7,CCC/C=C(\CCC)C(NC(=O)Cc1ccccc1)c1ccc(C(=O)OC)cc1 (stereo unspecified),-5.68% (inactive)
8,CCCCCCSc1ccc([C@@H]2[C@H]3C(=O)N(CC)C(=O)[C@H]3[C@]3(C(=O)OC)CCCCN23)cc1,33.6% (inactive)
9,CC(=O)/C(=N\Nc1ccc(Cl)cc1Cl)Sc1cccc2cccnc12,62.9% (active)
10,Oc1ccc(/C=N/Nc2nc(-c3ccccc3F)nc3ccccc23)c(O)c1,18.3% (inactive)
11,CCNCc1cc2cc(C)ccc2[nH]c1=O,18.7% (inactive)
12,CC(C)Cn1c(CCC(=O)O)ccc1-c1cccs1,-26.6% (inactive)
13,COc1ccc2[nH]c(=O)c(-c3noc(-c4ccc(F)cc4)n3)cc2c1,3.41% (inactive)
14,Cc1ccc(Nc2nc(Cl)c(C=O)s2)cc1,55% (active)
15,CCc1ccc(NC(=O)CS(=O)CC(=O)NCCCc2ccccc2)cc1 (stereo unspecified),20.8% (inactive)
16,NC(N)=N/N=C/c1ccc(OCc2ccc(Cl)cc2Cl)cc1,37% (inactive)
17,CS(=O)(=O)c1ccc2c(c1)SC1=NC(=O)/C(=C/c3ccco3)C(=N)N12,46.2% (active)
18,Cc1ccc(N=Cc2c(O)cc(C)oc2=O)c(C)c1,22.8% (inactive)
19,CC1CCN(c2ccc3c(c2)S(=O)(=O)c2cc(C(=O)O)ccc2C3=O)CC1,30.4% (inactive)

row,Compound,inhibition
1,O=C1NC(=O)C2C1C(c1ccc([N+](=O)[O-])cc1)=NN2Cc1ccccc1 (stereo unspecified),29.9% (inactive)
2,COc1cccc(/C=C(/CC(=O)Nc2ccc(N3CCOCC3)cc2)c2nc3ccccc3s2)c1,57.2% (active)
3,Cc1sc2nc(COC(=O)C(NC(=O)c3ccc(Cl)cc3Cl)C(C)C)[nH]c(=O)c2c1C (stereo unspecified),34.7% (inactive)
4,COc1ccc(NC(=O)Cn2c(-c3ccc(OC)cc3)cn(-c3ccc(C)cc3)c2=O)cc1,42.8% (active)
5,Cc1cc(/C=N/Nc2ccc([N+](=O)[O-])cn2)c(C)n1-c1cccc(C(=O)O)c1,19.1% (inactive)
6,Cc1nc2ccccc2nc(=O)c1NNc1ccc([N+](=O)[O-])cc1,24% (inactive)
7,CCCCCCCCCCOC(=O)Cn1c(COc2cccc(OC)c2)[n+](C)c2ccccc21,7.65% (inactive)
8,COC(=O)c1ccc(OCC(=O)NC(C)(C)C)cc1,-8.84% (inactive)
9,CCc1ccc(-c2cc(C(=O)NCc3ccco3)c3ccccc3n2)s1,40.9% (active)
10,CN(C)CCOC1c2ccccc2-c2ccccc21,-6.33% (inactive)
11,Cc1ccc(NC(=O)c2c(NC(=O)CCC(=O)O)sc3c2CCCCC3)cc1,-3.94% (inactive)
12,CN(C)c1ccc(-n2cccc2/C=C2/SC(=Nc3ccc(F)cc3)NC2=O)cc1,-10.9% (inactive)
13,CC(C)(C)NC(=O)CSC(=Nc1ccccc1F)NC#N,16.3% (inactive)
14,CCCOc1ccc(Cn2c(O)cc(=O)[nH]c2=O)cc1,20.3% (inactive)
15,N#Cc1ccc(C(=O)Nc2cccc3cccnc23)c(F)c1,-21.1% (inactive)
16,C=CC[n+]1c(-c2ccc(C)cc2)csc1NNC(=O)Nc1ccccc1,9.49% (inactive)
17,O=C(OCc1cc2ccccc2[nH]c1=O)c1cccnc1,-8.83% (inactive)
18,CCCS(=O)(=O)N1CCCC(C(=O)NCc2ccco2)C1 (stereo unspecified),-10.1% (inactive)
19,CCC(C)Cn1c(O)cc2nn(-c3nc4ccccc4s3)c(=O)c-2c1C (stereo unspecified),15.4% (inactive)

row,Compound,inhibition
1,C=CCn1c(=S)[nH]c2scc(-c3ccco3)c2c1=O,0.26% (inactive)
2,Cc1nc2ccccc2n1C(=O)N1CCOCC1,-9.96% (inactive)
3,CCN1CCCC1CNC(=O)c1cc2c(=O)n(C)c3ccccc3c2n1C (stereo unspecified),2.2% (inactive)
4,O=C(CSc1cccc2cccnc12)N/N=C/c1cccnc1,32.7% (inactive)
5,Oc1c(CN2CCCC2)cc(COCc2ccccc2)c2cccnc12,14.7% (inactive)
6,Cc1ccc(-c2nnc(-c3ccc(NC(=O)c4cccs4)cc3)o2)cc1,-12.4% (inactive)
7,N#Cc1c(-c2cccs2)nc(SCC(=O)c2ccc(Br)cc2)[nH]c1=O,46% (active)
8,Cc1cccc(OCc2nnc(SCc3nc4cc(C(F)(F)F)ccc4c(=O)[nH]3)o2)c1,57.8% (active)
9,O=C(Nc1ccc(-c2nnc(-c3ccccc3)o2)cc1)c1ccc(Br)o1,11.5% (inactive)
10,COc1ccc(Cl)cc1NC(=O)CCS(=O)(=O)c1ccc(Br)cc1,124% (active)
11,Cc1ccc2cc(C#N)c(NCCNC(=S)NCCCN3CCOCC3)nc2c1,1.22% (inactive)
12,Cc1nc2ccc(C(=O)N3CCSCC3)cc2s1,-7.54% (inactive)
13,CSC1=N/C(=C\C=C\c2cccs2)C(=O)S1,29.7% (inactive)
14,Cc1c(NC(=O)CSc2cccc3cccnc23)c(=O)n(-c2ccccc2)n1C,21.1% (inactive)
15,O=C(O)c1ccc(NN=CC2=C(N3CCOCC3)/C(=C/c3ccccc3)CC2)cc1,48.1% (active)
16,Cc1oc2c(C)c3oc(=O)c(CC(=O)N[C@@H](CC(C)C)C(=O)N[C@@H](Cc4ccccc4)C(=O)O)c(C)c3cc2c1C,26.8% (inactive)
17,COC1=C/C(=C/c2c(N)n3nc(CC(=O)N4CCOCC4)sc3nc2=O)C=CC1=O,31.8% (inactive)
18,COc1cccc(-c2nn(-c3ccccc3)cc2/C=C(\C#N)C(=O)NCCCn2ccnc2)c1,53.8% (active)
